# Results published in PubChem BioAssay (NCI).
# This is part of a sample that, as a whole, favours compounds with a hit. Of some 83,000 tested, about 20% had one in any assay.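 Method: cells in 96-well plates; compound added at one concentration; 48 h incubation; percent growth measured; values under 10 scored active.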 Values without a mark were called inactive. Activity calls are given as the source filed them.
# System: MDA-MB-468 breast
# Test: NCI-60 one-dose screen, 48 h (100 = growth as untreated, 0 = no growth, -100 = all killed)
# Conditions: 10 µM unless noted
row,SMILES,growth
1,Cc1cn(-c2cc(C(=O)Nc3cccc(-n4ccc5c(NC(=O)c6ccccc6)nccc54)c3)cc(C(F)(F)F)c2)cn1,-9.97% (active)
2,Cc1nnc2c3nnc(-c4ccc(Cl)cc4)n3c3ccccc3n12,100%
3,CCN(CC)CC(=O)N(CC)c1ccc(C)c(Cl)c1,95.6%
